In PubChem BioAssay (NCATS):
Records with an inconclusive call do not appear. A call without a number means that no potency is given here. Active and inactive are the calls of the source. The call rests on the fitted dose curve; in most records, active means well fitted inhibition curve with a large enough effect; inconclusive means small, poorly fitted or top-dose-only effect; inactive means flat fitted curve, though single readings scatter.

How the values were obtained:
Test in all cases: qHTS profiling for inhibitors of Plasmodium falciparum proliferation (AID 504749); further: nearly all actives have a fitted effect of over 60% in size
Details in all cases: P. falciparum in erythrocytes, SYBR Green DNA, 72 h; series mostly up to 28.7 µM
AS120 = tested on: AS120
Method in brief: (§1)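 P. falciparum-infected erythrocytes (0.3% parasitemia, 2.5% hematocrit final) were exposed to compounds for 72 h at 37 C in 5% CO2, then lysed with SYBR Green buffer overnight at room temperature; parasite DNA fluorescence was normalized to artemisinin and DMSO controls.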

ATS189 = tested on: ATS189
Method in brief: as §1

ATS95 = tested on: ATS95
Method in brief: as §1

C2A = tested on: C2A
Method in brief: as §1

CP185 = tested on: CP185
Method in brief: as §1

CP191 = tested on: CP191
Method in brief: as §1

CP192 = tested on: CP192
Method in brief: as §1

CP194 = tested on: CP194
Method in brief: as §1

CP201 = tested on: CP201
Method in brief: as §1

CP211 = tested on: CP211
Method in brief: as §1

CP215 = tested on: CP215
Method in brief: as §1

CP217 = tested on: CP217
Method in brief: as §1

CP237 = tested on: CP237
Method in brief: as §1

CP238 = tested on: CP238
Method in brief: as §1

CP247 = tested on: CP247
Method in brief: as §1

CP250 = tested on: CP250
Method in brief: as §1

CP252 = tested on: CP252
Method in brief: as §1

CP256 = tested on: CP256
Method in brief: as §1

CP260 = tested on: CP260
Method in brief: as §1

CP203 = tested on: CP203
Method in brief: as §1
Potency means the concentration at half of the fitted maximal effect.

| Compound | Potency (AS120) | Potency (ATS189) | Potency (ATS95) | Potency (C2A) | Potency (CP185) | Potency (CP191) | Potency (CP192) | Potency (CP194) | Potency (CP201) | Potency (CP211) | Potency (CP215) | Potency (CP217) | Potency (CP237) | Potency (CP238) | Potency (CP247) | Potency (CP250) | Potency (CP252) | Potency (CP256) | Potency (CP260) | Potency (CP203) |
| --- | --- | --- | --- | --- | --- | --- | --- | --- | --- | --- | --- | --- | --- | --- | --- | --- | --- | --- | --- | --- |
| CC(C)(C)CC(C)(C)c1ccc(OCCOCC[N+](C)(C)Cc2ccccc2)cc1 | 5.01 µM (active) | 7.08 µM (active) | 3.98 µM (active) | 3.16 µM (active) | 3.55 µM (active) | 1.58 µM (active) | 4.26 µM (active) | 3.79 µM (active) | 4.78 µM (active) | 4.26 µM (active) | 5.36 µM (active) | 4.47 µM (active) | 2.51 µM (active) | 4.47 µM (active) | 3.98 µM (active) | 4.47 µM (active) | 5.01 µM (active) | 4.47 µM (active) | 1.41 µM (active) |  |
| Cc1cc(O)c(C(C)C)cc1Cl | inactive | inactive | inactive | inactive | inactive | inactive | inactive | inactive | inactive | inactive | inactive | inactive | inactive | inactive | inactive | inactive | inactive | inactive | inactive |  |
| CC(Cc1cccc(C(F)(F)F)c1)NCCOC(=O)c1ccccc1 (centres undefined) | inactive | inactive | inactive | inactive | inactive | inactive | inactive |  | inactive | inactive | inactive | inactive |  | inactive | inactive | inactive | inactive | inactive | inactive |  |
| CCCCCCCCCCCCCCCCCC(=O)OCC(O)CO (centres undefined) | inactive | inactive | inactive | inactive | inactive | inactive | inactive | inactive | inactive | inactive | inactive | inactive | inactive | inactive | inactive | inactive | inactive | inactive | inactive |  |
| COC1=CC(=O)C[C@@H](C)[C@]12Oc1c(Cl)c(OC)cc(OC)c1C2=O | inactive | inactive | inactive | inactive | inactive | inactive | inactive | inactive | inactive | inactive | inactive | inactive | inactive | inactive | inactive | inactive | inactive | inactive | inactive |  |
| NC(=NCCCCCCN=C(N)/N=C(\N)Nc1ccc(Cl)cc1)/N=C(\N)Nc1ccc(Cl)cc1 | 1.26 µM (active) | 1.78 µM (active) | 2 µM (active) | 2.24 µM (active) | 1.78 µM (active) | 1.12 µM (active) | 1.69 µM (active) | 1.51 µM (active) | 3.79 µM (active) | 1.51 µM (active) | 1.9 µM (active) | 2 µM (active) | 0.891 µM (active) | 2.24 µM (active) | 2.24 µM (active) | 2.24 µM (active) | 2 µM (active) | 1.41 µM (active) | 1 µM (active) |  |
| Cc1c(F)c(N2CCNC(C)C2)cc2c1c(=O)c(C(=O)O)cn2C1CC1 (centres undefined) | inactive | inactive | inactive | inactive | inactive | inactive | inactive | inactive | inactive | inactive | inactive | inactive | inactive | inactive | inactive | inactive | inactive | inactive | inactive |  |
| C[C@]12CC[C@@H]3c4ccc(O)cc4CC[C@H]3[C@@H]1CC[C@@H]2O | inactive | inactive | inactive | inactive | inactive | inactive | inactive | inactive | inactive | inactive | inactive | inactive | inactive | inactive | inactive | inactive | inactive | inactive | inactive |  |
| Nc1ccc(/C=C/c2ccc(N)cc2S(=O)(=O)O)c(S(=O)(=O)O)c1 | inactive | inactive | inactive | inactive | inactive | inactive | inactive | inactive | inactive | inactive | inactive | inactive | inactive | inactive | inactive | inactive | inactive | inactive | inactive |  |
| Nc1cc(Cl)c(NC2=NCCN2)c(Cl)c1 | inactive | inactive | inactive | inactive | inactive | inactive | inactive | inactive | inactive | inactive | inactive | inactive | inactive | inactive | inactive | inactive | inactive | inactive | inactive |  |
| CCC(=O)c1c(O)cc(O)cc1O | inactive | inactive | inactive | inactive | inactive | inactive | inactive | inactive | inactive | inactive | inactive | inactive | inactive | inactive | inactive | inactive | inactive | inactive | inactive |  |
| O=C(OCCOCCO)c1ccccc1Nc1cccc(C(F)(F)F)c1 | inactive | inactive | inactive | inactive | inactive | inactive | inactive | inactive | inactive | inactive | inactive | inactive | inactive | inactive | inactive | inactive | inactive | inactive | inactive |  |
| CCN1CCN(c2cc3c(cc2F)c(=O)c(C(=O)O)cn3C2CC2)CC1 | inactive | inactive | inactive | inactive | inactive | inactive | inactive | inactive | inactive | inactive | inactive | inactive |  | inactive | inactive | inactive | inactive | inactive |  |  |
| Cc1c(C)n(Cc2ccccc2)c2ccc(C(=O)OCCN(C)C)cc12 | inactive | inactive | inactive | inactive | inactive | inactive | inactive | inactive |  | inactive |  | inactive | inactive | inactive | inactive | inactive | inactive | inactive | inactive | inactive |
| O=C(COc1ccc(Cl)cc1)N1CCN(Cc2ccc3c(c2)OCO3)CC1 | inactive | inactive | inactive | inactive | inactive | inactive | inactive | inactive | inactive | inactive | inactive | inactive | inactive | inactive | inactive | inactive | inactive | inactive | inactive |  |
| N[C@H](CO)C(=O)O | inactive | inactive | inactive | inactive | inactive | inactive | inactive | inactive | inactive | inactive |  | inactive | inactive | inactive | inactive | inactive | inactive | inactive | inactive |  |
| CC(=O)c1ccc2c(c1)N(CCCN1CCC(CCO)CC1)c1ccccc1S2 | inactive | inactive | inactive | inactive | inactive | inactive | inactive |  | inactive | inactive |  | inactive |  | inactive | inactive | inactive | inactive | inactive |  |  |
| CCOc1ccc(NC(=O)CC(C)O)cc1 (centres undefined) | inactive | inactive | inactive | inactive | inactive | inactive | inactive | inactive | inactive | inactive | inactive | inactive | inactive | inactive | inactive | inactive | inactive | inactive | inactive |  |
| COc1cc(C(=S)N2CCOCC2)cc(OC)c1OC | inactive | inactive | inactive | inactive | inactive | inactive | inactive | inactive | inactive | inactive | inactive | inactive | inactive | inactive | inactive | inactive | inactive | inactive | inactive |  |
| COc1ccc(CCN2CCC(Nc3nc4ccccc4n3Cc3ccc(F)cc3)CC2)cc1 | 3.55 µM (active) | 4.47 µM (active) | 3.98 µM (active) | 2.51 µM (active) | 3.55 µM (active) | 2.24 µM (active) | 12 µM (active) | 9.53 µM (active) | 7.57 µM (active) | 15.1 µM (active) |  | 3.55 µM (active) | 2.24 µM (active) | 3.55 µM (active) | 3.98 µM (active) | 2.24 µM (active) | 3.16 µM (active) | 3.55 µM (active) | 1 µM (active) |  |
